Test results reported in PubChem BioAssay (EPA / NIEHS).
Activity calls are given as the source filed them. How the source made its calls: active means hit-call score of the fitted dose curve at least 0.9, where 1 is the maximum; inactive means score below 0.9.

assay: CCTE_Shafer_MEA_dev_per_burst_interspike_interval: CCTE's Neural Network Formation Assay for Burst Interspike Interval, Shafer Lab (AID 2284044);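 further: mean spike spacing inside bursts as AUC over recordings on days 5 7 9 12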;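 on AC50: potency for a decrease of within-burst interspike interval below DMSO level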
Experimental: CCTE_Shafer_MEA_dev assay is conducted using Axion Biosystems 48 well microelectrode array (MEA) plates and Maestro recording system. Each well of the MEA plate contains a grid of 16 microelectrodes embedded in the culture surface. Electrically active cells, such as neurons, can be cultured over the electrodes, and electrical activity in these cells can be recorded extracellularly. The spontaneous firing of neurons is captured from each electrode on a microsecond timescale providing both temporally and spatially precise data. […] The CCTE_Shafer_MEA_dev assay uses primary cultures of rat cortical neurons. Recordings are made on days post-plating 5, 7, 9 and 12. As these cultures mature over time, neural networks develop functional activity and form cohesive networks in which electrical activity can be highly coordinated. CCTE_Shafer_MEA_dev_per_burst_interspike_interval is 1 of 19 assay components of the CCTE_Shafer_MEA_dev assay. It measures the average time interval between spikes (action potential firings) within a single-electrode burst (temporally-clustered group of spikes) during a recording in a microelectrode array (MEA) using Axion Biosystems Maestro 768 channel amplifier with the AxIS adaptive spike detector. The mean inter-spike interval within bursts is averaged across the actively bursting electrodes to report a well-mean value. To collapse across multiple recordings made on days post-plating 5, 7, 9 and 12, the trapezoidal area-under-the-curve of the component is calculated.Data from the assay component CCTE_Shafer_MEA_dev_per_burst_interspike_interval was analyzed into 1 assay endpoint. This assay endpoint, CCTE_Shafer_MEA_dev_per_burst_interspike_interval, was analyzed in the negative analysis fitting direction relative to DMSO as the negative control and baseline of activity. Using a type of functional reporter, gain or loss-of-signal activity can be used to understand electrical activity.
On the day prior to culture, each well was coated thoroughly with 150 uL of 0.05% polyethyleneimine (PEI, Sigma Cat P3143) in 50 mM HEPES (Sigma Cat H7523) at a pH of 8. The plate was incubated at 37C for one hour. PEI was rinsed out with 500 uL of sterile water three times. Plates were stored at 4C until the day of culture. This culture was plated at a seeding density of 1.5 x 10^5 cells/well on a 48-well MEA plate, prepared as described above. Cells were administered via a 25 uL media/laminin ([…]; Sigma Cat L2020-1MG) drop directly onto the microelectrode array, as adding the cells with the laminin results in better attachment than pre-coating with laminin. After 2 hours, an additional 475 uL of cortical media was added and the cells returned to the incubator. Exposure starts at day 0 of plating and is continued over twelve days of network development until the experiment is terminated. Cells are fed with fresh medium on DIV 5 and 9, following the recordings on those days. The entire volume of media in the well is exchanged and any vehicle or compound treatment is renewed. Complete details are found in OP-NHEERL/ISTD/SBB/TJS/2015-03-r0 (available on request, email shafer.tim@epa.gov). Measurement of the electrical activity is non-invasive, and recordings can be made from the same plate over multiple different days of the culture. In cortical neurons, this allows for the measurement of extracellular action potentials over the period during which networks form in the MEA plate.

For `O=P(O)(O)CCC(F)(F)C(F)(F)C(F)(F)C(F)(F)C(F)(F)C(F)(F)F`, which outcome is on record?
The outcome was “inactive”.

With `O=C(O)CCC(F)(F)C(F)(F)C(F)(F)C(F)(F)C(F)(F)F` as the molecule, how does the outcome read?
The outcome was “inactive”.

For `NC(C(F)(F)F)C(F)(F)F`, which outcome is on record?
The outcome was “inactive”.

For `CC(=O)Nc1ccc(O)cc1`, which outcome is on record?
Its outcome is “inactive”.

Which AC50 does the source give for `O=C(CCCN1CCC(O)(c2ccc(Cl)cc2)CC1)c1ccc(F)cc1` here?
The AC50 was 1.78 µM (active).

Which AC50 does the source give for `Nc1ccn([C@@H]2O[C@H](CO)[C@@H](O)C2O)c(=O)n1` (stereo partly specified) here?
The AC50 was 0.85 µM (active).

Which outcome does the source give for `CN(C)CCOC(c1ccccc1)c1ccccc1` here?
Its outcome is “inactive”.

Which outcome does the source give for `OCC(F)(F)C(F)(F)C(F)(F)C(F)(F)C(F)(F)C(F)(F)C(F)(F)C(F)(F)C(F)(F)C(F)(F)C(F)(F)F` here?
The outcome was “inactive”.

Which outcome does the source give for `O=C(CC(=O)C(F)(F)C(F)(F)C(F)(F)F)c1cccs1` here?
The outcome was “inactive”.

With `COC(=O)C(F)(F)C(F)(F)C(F)(F)F` as the molecule, how does the outcome read?
Its outcome is “inactive”.

For `FCOC(C(F)(F)F)C(F)(F)F`, which outcome is on record?
The outcome was “inactive”.

Which AC50 does the source give for `CC(C)c1c(C(=O)Nc2ccccc2)c(-c2ccccc2)c(-c2ccc(F)cc2)n1CC[C@@H](O)C[C@@H](O)CC(=O)O` here?
Its AC50 is 0.0255 µM (active).

For `FC(F)=C(F)C(F)(F)C(F)(F)C(F)(F)C(F)F`, which outcome is on record?
Its outcome is “inactive”.

Which outcome does the source give for `O=C(O)C(F)(F)OC(F)(F)C(F)(F)OC(F)(F)C(F)(F)OC(F)(F)C(F)(F)C(F)(F)C(F)(F)F` here?
Its outcome is “inactive”.

For `O=C(C=C(O)C(F)(F)F)C(F)(F)F`, which outcome is on record?
Its outcome is “inactive”.

With `O=C(OC(=O)C(F)(F)C(F)(F)F)C(F)(F)C(F)(F)F` as the molecule, how does the outcome read?
The outcome was “inactive”.

For `C=CC(F)(F)C(F)(F)C(F)(F)C(F)(F)F`, which outcome is on record?
The outcome was “inactive”.

For `CN(CCO)S(=O)(=O)C(F)(F)C(F)(F)C(F)(F)C(F)(F)C(F)(F)C(F)(F)C(F)(F)C(F)(F)F`, which outcome is on record?
Its outcome is “inactive”.

For `O=CC(F)(F)C(F)(F)C(F)(F)C(F)F`, which outcome is on record?
The outcome was “inactive”.

With `O=CC(F)(F)C(F)(F)C(F)(F)F` as the molecule, how does the outcome read?
The outcome was “inactive”.

For `O=C(F)C(F)(F)C(F)(F)C(F)(F)C(F)F`, which outcome is on record?
The outcome was “inactive”.

With `O=C(F)C(F)(F)C(F)(F)C(F)(F)C(=O)F` as the molecule, how does the outcome read?
The outcome was “inactive”.

Which outcome does the source give for `O=C1NS(=O)(=O)c2ccccc21` here?
Its outcome is “inactive”.

Which outcome does the source give for `COC(=O)C(F)(F)C(F)(F)C(F)(F)C(F)(F)C(F)(F)F` here?
The outcome was “inactive”.

With `O=P(O)(O)CCC(F)(F)C(F)(F)C(F)(F)C(F)(F)C(F)(F)C(F)(F)C(F)(F)C(F)(F)F` as the molecule, how does the outcome read?
Its outcome is “inactive”.

Which AC50 does the source give for `CN(Cc1cnc2nc(N)nc(N)c2n1)c1ccc(C(=O)N[C@@H](CCC(=O)O)C(=O)O)cc1` here?
The AC50 was 2.98 µM (active).
